Test results from PubChem BioAssay (NCATS).
Inconclusive results are not listed. A call without a number means that no potency is given here. Activity calls are given as the source filed them. Unless noted, calls follow the shape of the dose curve; as a rule, active = well fitted curve in the direction sought with a large enough effect; inconclusive = small, poorly fitted or top-dose-only effect, or another doubt; inactive = no such curve, though single readings can be large; an effect the other way counts as inactive or inconclusive.

Key:
[1] = target: ATP-dependent 6-phosphofructokinase (Trypanosoma brucei brucei) (UniProt O15648); test: qHTS Assay to Find Inhibitors of T. brucei phosphofructokinase: hit validation (AID 492961);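 also: luminescence reports ADP formed as PFK phosphorylates fructose-6-phosphate with ATP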; conditions: T. brucei PFK, ADP-Glo luminescence; series mostly up to 51.4 µM
Chain of ATP-dependent 6-phosphofructokinase (Trypanosoma brucei brucei) (O15648 whole entry, looked up): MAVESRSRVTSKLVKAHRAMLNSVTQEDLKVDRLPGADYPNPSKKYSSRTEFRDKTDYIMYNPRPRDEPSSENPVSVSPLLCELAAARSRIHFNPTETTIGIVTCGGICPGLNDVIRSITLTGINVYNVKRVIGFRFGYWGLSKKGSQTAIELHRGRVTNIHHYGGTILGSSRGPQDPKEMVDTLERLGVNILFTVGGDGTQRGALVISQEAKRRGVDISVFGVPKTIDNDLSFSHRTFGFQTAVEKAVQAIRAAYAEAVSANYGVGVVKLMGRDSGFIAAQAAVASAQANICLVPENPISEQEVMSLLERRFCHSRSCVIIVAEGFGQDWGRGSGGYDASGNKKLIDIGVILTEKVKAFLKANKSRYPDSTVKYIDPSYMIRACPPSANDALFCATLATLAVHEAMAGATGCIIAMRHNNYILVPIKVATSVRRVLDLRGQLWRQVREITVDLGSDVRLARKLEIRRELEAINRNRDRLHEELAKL
Outline: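 Inhibition of parasite PFK is measured as reduced ADP formation, quantified via luciferase after ATP depletion. Assay used 0.1 mM ATP, 0.5 mM F6P, 1.25 nM enzyme, 45 min incubation.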

[2] = target: D(1A) dopamine receptor (Homo sapiens) (UniProt P21728); test: HTS Assay for Allosteric Agonists of the Human D1 Dopamine Receptor: Primary Screen for Agonists (AID 488981); conditions: Inducible HEK293 T-REx D1 cells, calcium-flux fluorescence, 180 s kinetic; series mostly up to 41.8 µM
Chain of D(1A) dopamine receptor (Homo sapiens) (P21728 whole entry, looked up): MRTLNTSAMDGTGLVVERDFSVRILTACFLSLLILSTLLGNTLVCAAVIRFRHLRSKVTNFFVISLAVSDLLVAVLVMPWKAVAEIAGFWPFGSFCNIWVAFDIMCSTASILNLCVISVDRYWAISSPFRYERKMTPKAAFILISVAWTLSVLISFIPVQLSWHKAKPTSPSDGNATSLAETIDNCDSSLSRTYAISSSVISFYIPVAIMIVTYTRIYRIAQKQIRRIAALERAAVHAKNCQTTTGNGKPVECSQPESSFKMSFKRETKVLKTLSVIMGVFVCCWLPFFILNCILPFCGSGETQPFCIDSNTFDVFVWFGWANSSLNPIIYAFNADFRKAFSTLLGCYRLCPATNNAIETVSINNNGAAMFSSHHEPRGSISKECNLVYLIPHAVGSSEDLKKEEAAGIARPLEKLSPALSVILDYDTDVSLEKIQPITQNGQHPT
Outline: (§1)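 Tetracycline-induced HEK293 Trex D1 cells with forced coupling to calcium, loaded with no-wash calcium dye; kinetic fluorescence read 180 s after compound addition for agonism, then a further 180 s after an EC20 dopamine challenge for potentiation.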

[3] = target: D(1A) dopamine receptor (Homo sapiens) (UniProt P21728); test: HTS Assay for Allosteric Agonists of the Human D1 Dopamine Receptor: Primary Screen for Potentiators (AID 488982); conditions: HEK293 T-REx D1 inducible cells, calcium flux, kinetic fluorescence; series mostly up to 8.37 µM
Outline: as §1

[4] = target: D(1A) dopamine receptor (Homo sapiens) (UniProt P21728); test: HTS Assay for Allosteric Agonists of the Human D1 Dopamine Receptor: Primary Screen for Antagonists (AID 488983); conditions: D1 receptor cell assay, antagonist mode, qHTS titration; series mostly up to 41.8 µM;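 also: calcium flux response to an EC80 dopamine challenge measured with no-wash dye; nearly all actives have a fitted effect of over 65% in size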
Outline: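 Calcium-flux read-out in inducible HEK293 T-REx cells expressing D1, dye-loaded 30–90 min at room temperature. Kinetic reads: 180 s after compound (agonist phase), then 180 s after an EC80 dopamine challenge.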

[5] = Validation screen for small molecules that induce genotoxicity in human embryonic kidney (HEK293T) cells expressing luciferase-tagged ELG1 (AID 493106); conditions: luminescence; series mostly up to 46.1 µM
Outline: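 ELG1-luciferase reporter readout (ONE-Glo, 30 min, room temperature) after 16 hr compound treatment at 37 °C of HEK293T cells at 2,000 per well. Rising luminescence flags genotoxic stress.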

[6] = target: ATPase family AAA domain-containing protein 5 (Homo sapiens) (UniProt Q96QE3); test: Validation screen for small molecules that inhibit ELG1-dependent DNA repair in human embryonic kidney (HEK293T) cells expressing luciferase-tagged ELG1 (AID 493107); conditions: HEK293T ELG1-luciferase level, luminescence, 5-fluorouridine co-treatment, 16 h; series mostly up to 46.1 µM;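 also: inhibitors lower the ELG1-luciferase luminescence signal; nearly all actives have a fitted effect of over 70% in size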
Outline: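 Luciferase read-out, ONE-Glo, 30 min at room temperature, follows 16 h co-exposure at 37 C of compound and the DNA-damaging agent 5-fluorouridine. Cells: HEK293T with ELG1-luciferase fusion, 2,000 per well, DMSO as vehicle.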

[7] = target: Thyrotropin-releasing hormone receptor (Homo sapiens) (UniProt P34981); test: qHTS for Small Molecule Agonists and Allosteric Enhancers of Human TRH Receptor: Validation Screen for Agonists (AID 493127;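 active = calcium activation more than 3 SD above the typical response in the agonist read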;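 also: intracellular calcium rise by fluo-8 fluorescence before TRH EC20 addition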); conditions: TRH receptor agonist cell assay; at 2 µM; stronger effect = higher value
Chain of Thyrotropin-releasing hormone receptor (Homo sapiens) (P34981 whole entry, looked up): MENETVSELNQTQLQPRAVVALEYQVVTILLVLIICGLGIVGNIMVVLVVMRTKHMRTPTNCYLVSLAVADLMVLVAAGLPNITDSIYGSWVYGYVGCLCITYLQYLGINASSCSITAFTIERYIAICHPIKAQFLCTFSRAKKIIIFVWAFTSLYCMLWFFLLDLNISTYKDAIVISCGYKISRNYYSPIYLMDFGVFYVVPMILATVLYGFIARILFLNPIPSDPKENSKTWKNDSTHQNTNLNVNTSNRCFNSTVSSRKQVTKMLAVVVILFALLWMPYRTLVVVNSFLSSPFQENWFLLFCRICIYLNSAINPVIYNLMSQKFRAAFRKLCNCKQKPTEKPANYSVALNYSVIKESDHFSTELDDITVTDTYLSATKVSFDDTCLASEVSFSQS
Outline: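 Compound-evoked intracellular calcium release in fluo-8-loaded TRHR cells, read kinetically on FDSS (Ex 480/Em 530, 1 s/cycle) after 23 nL pintool transfer. Agonist phase preceded 10 nM TRH EC20 addition.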

[8] = Nrf2 qHTS screen for inhibitors: Validation (AID 493153; active = well fitted inhibition curve with a large enough effect in the main read-out, with a control signal flat, not every such curve was filed as active); conditions: A549 ARE-Fluc reporter, 18-24 h; viability change: measured here: cytotoxicity max response; luciferase luminescence, at 46.1 µM (top of the series)
Outline: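 Concentration-response on A549 ARE_Fluc reporter cells exposed 18-24 h at 37 C, 5% CO2. Cytotoxicity read first by CellTiter-Fluor fluorescence (Ex 405/Em 525), then Nrf2 inhibition by BugLite luminescence after 15 min.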

[9] = qHTS for Inhibitors of Cell Surface uPA Generation: Validation Assay (AID 493164); conditions: mouse cells, plasminogen activation; series mostly up to 38.3 µM;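 also: RAW 264.7 macrophage cells exposed to compound for 18 h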
Outline: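 ATP-Lite luminescence read-out: ATP remains high when uPA activity-dependent LF translocation into the cytoplasm is blocked. RAW 264.7 cells, 18 h compound exposure at 37 C; 7-point titration, 2.45 nM to 38.3 uM final.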

[10] = target: Galactokinase (Homo sapiens) (UniProt P51570); test: qHTS Validation Assay for Inhibitors of Human Galactokinase (GALK) (AID 493189); conditions: purified human GALK enzyme activity, qHTS 7-point titration; series mostly up to 57.5 µM
Chain of Galactokinase (Homo sapiens) (P51570 whole entry, looked up): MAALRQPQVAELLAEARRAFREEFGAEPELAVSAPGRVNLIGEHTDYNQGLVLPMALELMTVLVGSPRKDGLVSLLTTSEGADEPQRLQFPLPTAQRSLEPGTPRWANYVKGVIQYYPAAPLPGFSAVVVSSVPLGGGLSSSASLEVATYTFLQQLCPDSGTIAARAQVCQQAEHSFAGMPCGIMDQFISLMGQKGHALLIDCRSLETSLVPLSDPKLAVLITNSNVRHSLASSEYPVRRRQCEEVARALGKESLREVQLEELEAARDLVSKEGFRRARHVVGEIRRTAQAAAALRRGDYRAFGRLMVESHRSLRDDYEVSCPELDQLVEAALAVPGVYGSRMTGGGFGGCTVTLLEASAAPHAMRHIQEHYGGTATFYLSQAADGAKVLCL
Outline: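 5 nM GALK / 100 uM galactose / 35 uM ATP, 20 mM HEPES pH8.0, 5 mM MgCl2, 60 mM NaCl, 1 mM DTT, 0.01% BSA (final). RT 1 h; Kinase-Glo Plus luminescence.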

[11] = Validation screen for small molecules that induce DNA re-replication in SW480 colon adenocarcinoma cells (AID 504364); conditions: DNA re-replication phenotype (high-content imaging); series mostly up to 46.1 µM
Outline: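 Image-based DNA content read-out: Hoechst stain 40 min, total nuclear fluorescence intensity (ex 405 nm, em 500-530 nm) after 48 h compound exposure of 250 SW480 cells/well at 37 C, 5% CO2, versus DMSO vehicle.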

[12] = target: Peptidyl-prolyl cis-trans isomerase NIMA-interacting 1 (Homo sapiens) (UniProt Q13526); test: qHTS Validation Assay to Find Inhibitors of Pin1 (AID 504536; active = well fitted inhibition curve with a large enough effect in the polarisation, with a control signal flat, not every such curve was filed as active; the % refers to the polarisation); conditions: Pin1 fluorescence polarization peptide binding assay; series mostly up to 57.5 µM
Chain of Peptidyl-prolyl cis-trans isomerase NIMA-interacting 1 (Homo sapiens) (Q13526 whole entry, looked up): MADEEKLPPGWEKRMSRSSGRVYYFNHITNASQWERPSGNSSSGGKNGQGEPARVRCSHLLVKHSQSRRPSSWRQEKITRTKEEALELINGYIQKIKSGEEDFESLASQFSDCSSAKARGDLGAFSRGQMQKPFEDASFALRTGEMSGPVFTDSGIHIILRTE
Outline: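 Fluorescence polarization competition: compounds (titration) displace HiFluor-488-labeled Pin1-1b peptide from Pin1 (0.3 uM final) in pH 7.5 HEPES buffer with DTT, 10 min at room temperature; %Activity normalized to no-enzyme wells, curves fitted.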

[13] = target: Phosphoglycerate kinase, glycosomal (Trypanosoma brucei brucei) (UniProt P07378); test: qHTS Validation Assay to Find Inhibitors of Phosphoglycerate Kinase (AID 504547); conditions: enzymatic PGK inhibition, coupled luminescence read-out; series mostly up to 57.5 µM
Chain of Phosphoglycerate kinase, glycosomal (Trypanosoma brucei brucei) (P07378 whole entry, looked up): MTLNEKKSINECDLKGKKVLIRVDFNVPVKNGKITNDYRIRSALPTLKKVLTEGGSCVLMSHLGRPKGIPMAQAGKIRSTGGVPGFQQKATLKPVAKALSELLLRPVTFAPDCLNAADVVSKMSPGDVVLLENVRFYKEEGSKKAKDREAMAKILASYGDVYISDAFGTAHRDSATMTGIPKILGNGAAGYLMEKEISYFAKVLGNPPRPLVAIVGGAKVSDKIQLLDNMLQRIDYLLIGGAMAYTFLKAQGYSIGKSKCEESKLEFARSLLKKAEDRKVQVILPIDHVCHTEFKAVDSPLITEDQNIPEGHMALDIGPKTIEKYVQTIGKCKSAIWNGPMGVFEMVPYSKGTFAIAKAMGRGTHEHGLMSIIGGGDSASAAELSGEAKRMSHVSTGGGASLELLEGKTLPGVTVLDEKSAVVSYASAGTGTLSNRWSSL
Outline: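 Compounds are pinned into the substrate/PGK mixture, and GAPDH (100nM final) is added to start the reaction by producing 1,3-BPG. After 60 minutes at room temperature, Kinase-Glo Plus is added and luminescence is measured 10 minutes later.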

[14] = target: phosphoglycerate mutase (Leishmania major) (UniProt Q4Q090); test: qHTS Validation Assay to Find Inhibitors of Phosphoglycerate Mutase (AID 504548); conditions: biochemical enzyme activity; series mostly up to 57.5 µM
Chain of phosphoglycerate mutase (Leishmania major) (Q4Q090 1-553): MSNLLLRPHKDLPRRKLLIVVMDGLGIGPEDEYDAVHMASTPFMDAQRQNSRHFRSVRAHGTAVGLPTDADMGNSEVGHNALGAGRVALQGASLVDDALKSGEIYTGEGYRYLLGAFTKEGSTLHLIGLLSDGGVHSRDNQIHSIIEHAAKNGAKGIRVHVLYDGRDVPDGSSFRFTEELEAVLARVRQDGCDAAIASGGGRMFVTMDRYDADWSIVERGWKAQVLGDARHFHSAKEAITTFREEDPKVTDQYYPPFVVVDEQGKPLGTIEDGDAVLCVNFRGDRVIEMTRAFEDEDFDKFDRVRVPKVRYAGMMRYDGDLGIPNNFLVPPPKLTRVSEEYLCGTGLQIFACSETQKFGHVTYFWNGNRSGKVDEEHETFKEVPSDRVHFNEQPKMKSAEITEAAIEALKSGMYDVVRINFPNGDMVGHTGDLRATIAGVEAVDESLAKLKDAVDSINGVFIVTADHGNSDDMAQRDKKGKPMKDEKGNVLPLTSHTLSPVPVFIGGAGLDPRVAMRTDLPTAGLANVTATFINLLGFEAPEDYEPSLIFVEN
Outline: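 Luminescent end-point read-out via Kinase-GloPlus after a 10-minute development. Reaction: 1.25nM Leishmania major PGAM with substrate and compound, 45 minutes at room temperature in TEA buffer (pH 7.6) with MgCl2 and Tween-20.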

[15] = qHTS for Inhibitors of ATXN expression: Validation (AID 588378); conditions: cell-based ATXN2 expression reporter assay, luminescence; series mostly up to 57.1 µM; also: nearly all actives have a fitted effect of over 75% in size
Outline: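 Compounds were pinned onto attached HEK293 cells carrying an ATXN2-firefly luciferase construct and incubated 24 hrs at 37 degrees C. Each well then received a fluorescent viability reagent followed by luciferase substrate for end-point luminescence.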

[16] = target: Ubiquitin carboxyl-terminal hydrolase 1 (Homo sapiens) (UniProt O94782); test: Inhibitors of USP1/UAF1: Pilot qHTS (AID 504865); conditions: purified USP1/UAF1, Ub-rhodamine cleavage fluorescence; series mostly up to 114 µM;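 also: rhodamine fluorescence freed from ubiquitin-rhodamine substrate followed over time; top concentration of the series differs between compounds; nearly all actives have a fitted effect of over 35% in size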
Chain of Ubiquitin carboxyl-terminal hydrolase 1 (Homo sapiens) (O94782 whole entry, looked up): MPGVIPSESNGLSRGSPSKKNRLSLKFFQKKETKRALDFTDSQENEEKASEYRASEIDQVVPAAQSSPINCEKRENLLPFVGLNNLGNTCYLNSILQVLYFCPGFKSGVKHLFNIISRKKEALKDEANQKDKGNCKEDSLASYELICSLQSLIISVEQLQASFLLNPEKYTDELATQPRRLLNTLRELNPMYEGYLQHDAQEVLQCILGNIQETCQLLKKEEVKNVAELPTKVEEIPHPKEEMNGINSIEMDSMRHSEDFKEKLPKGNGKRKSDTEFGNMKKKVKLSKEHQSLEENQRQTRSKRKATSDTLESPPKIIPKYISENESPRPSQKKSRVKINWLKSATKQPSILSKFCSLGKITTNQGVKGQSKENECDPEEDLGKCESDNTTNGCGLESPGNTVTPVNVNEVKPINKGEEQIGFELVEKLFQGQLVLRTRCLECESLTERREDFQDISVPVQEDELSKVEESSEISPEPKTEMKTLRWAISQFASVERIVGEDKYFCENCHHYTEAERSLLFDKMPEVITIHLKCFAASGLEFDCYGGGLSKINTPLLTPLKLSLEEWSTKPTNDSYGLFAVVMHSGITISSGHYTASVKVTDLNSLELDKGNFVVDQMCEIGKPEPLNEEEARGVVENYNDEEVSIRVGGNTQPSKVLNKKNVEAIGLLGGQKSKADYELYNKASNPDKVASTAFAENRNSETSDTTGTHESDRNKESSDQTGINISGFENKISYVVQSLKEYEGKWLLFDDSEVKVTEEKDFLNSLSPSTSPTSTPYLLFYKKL
Outline: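 In 50mM HEPES pH 7.8 containing 0.5mM EDTA, 1mM TCEP, 0.1 mg/ml BSA and 0.01% Tween-20, 1nM USP1/UAF1 is exposed to compound for 15 min, then Ub-Rho (150nM final) is added and fluorescence is read over time.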

## O=C(OCCOCCO)c1ccccc1Nc1cccc(C(F)(F)F)c1
[1]
  outcome: inactive

## Cc1ccnc(NS(=O)(=O)c2ccc(N)cc2)n1
[1]
  outcome: inactive

## Cc1ncc(CSSCc2cnc(C)c(O)c2CO)c(CO)c1O
[1]
  outcome: inactive

## O=C(O)c1cc2cc(Cc3cccnc3)ccc2o1
[2]
  Potency: inactive
[3]
  outcome: inactive
[4]
  Potency: inactive
[5]
  outcome: inactive
[6]
  Potency: inactive
[7]
  activation: 1.38% (inactive)
[8]
  outcome: inactive
  viability change: 0.85%
[9]
  outcome: inactive
[10]
  outcome: inactive
[11]
  outcome: inactive
[12]
  outcome: inactive
[13]
  outcome: inactive
[14]
  outcome: inactive
[15]
  Potency: inactive

## Nc1cc(Cl)c(NC2=NCCN2)c(Cl)c1
[2]
  Potency: inactive
[3]
  outcome: inactive
[4]
  Potency: inactive
[1]
  outcome: inactive
[5]
  outcome: inactive
[6]
  Potency: inactive
[7]
  activation: 1.12% (inactive)
[8]
  outcome: inactive
  viability change: 1.6%
[9]
  outcome: inactive
[10]
  outcome: inactive
[11]
  outcome: inactive
[12]
  outcome: inactive
[13]
  outcome: inactive
[14]
  outcome: inactive
[16]
  Potency: inactive
[15]
  Potency: inactive

## CCCn1c(=O)[nH]c(=O)c2[nH]cnc21
[2]
  Potency: inactive
[3]
  outcome: inactive
[4]
  Potency: inactive
[5]
  outcome: inactive
[6]
  Potency: inactive
[8]
  outcome: inactive
  viability change: 7.08%
[9]
  outcome: inactive
[10]
  outcome: inactive
[11]
  outcome: inactive
[12]
  outcome: inactive
[13]
  outcome: inactive
[14]
  outcome: inactive
[16]
  Potency: inactive
[15]
  Potency: inactive

## CC(C)COC(=O)OCN1C(=O)CN(CCN2CC(=O)N(COC(=O)OCC(C)C)C(=O)C2)CC1=O
[2]
  Potency: inactive
[3]
  outcome: inactive
[4]
  Potency: inactive
[1]
  outcome: inactive
[5]
  outcome: inactive
[6]
  Potency: inactive
[7]
  activation: 0.75% (inactive)
[8]
  outcome: inactive
  viability change: -6.78%
[9]
  outcome: inactive
[10]
  outcome: inactive
[12]
  outcome: inactive
[13]
  outcome: inactive
[14]
  outcome: inactive
[16]
  Potency: inactive
[15]
  Potency: inactive

## O=C1CCC(c2ccc(-n3ccnc3)cc2)=NN1
[2]
  Potency: inactive
[3]
  outcome: inactive
[4]
  Potency: inactive
[1]
  outcome: inactive
[5]
  outcome: inactive
[7]
  activation: 0.188% (inactive)
[8]
  outcome: inactive
  viability change: 9.43%
[9]
  outcome: inactive
[10]
  outcome: inactive
[11]
  outcome: inactive
[12]
  outcome: inactive
[13]
  outcome: inactive
[14]
  outcome: inactive
[15]
  Potency: inactive
